Measured values from PubChem BioAssay.
The source made the active and inactive calls.

Key:
[1] = small molecules captured by biotinylated probe aFSTL3 – biochemical, small-molecule microarray, fluorescence 635/667, stem cell growth factor project, primary screen (AID 1064); conditions: higher = more signal;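 note: measures binding of the biotinylated anti-FSTL3 antibody to printed compounds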
[2] = binders from COS7 lysate, DM2A8 probe, primary screen, torsin A project, cell lysate, small-molecule microarray, fluorescence 635/667 (AID 1065); conditions: higher = more signal, COS7 lysate expressing mutant human TOR1A
[3] = small molecules captured by biotinylated probe aFGF2 – biochemical, small-molecule microarray, fluorescence 635/667, stem cell growth factor project, primary screen (AID 1067); conditions: higher = more signal;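 note: measures binding of biotinylated aFGF2 protein to printed compounds on slides; z-score merges feature fluorescence and signal-to-noise across triplicate slides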
[4] = small molecules captured by biotinylated probe aFGF10 – biochemical, small-molecule microarray, fluorescence 635/667, stem cell growth factor project, primary screen (AID 1071); conditions: higher = more signal;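 note: score merges 667 nm spot intensity and signal to noise from triplicate slides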
[5] = molecular target: Neurogenic locus notch homolog protein 2 (Homo sapiens) (UniProt Q04721); experiment: small molecules binding Notch2 protein – biochemical, small-molecule microarray, 635 nm fluorescence, stem cell growth factors, primary screen (AID 1073); conditions: higher = more signal
[6] = molecular target: Pro-neuregulin-1, membrane-bound isoform (Homo sapiens) (UniProt Q02297); experiment: small molecules binding neuregulin-1 protein – biochemical, small-molecule microarray, fluorescence 635/667, psychiatric disease protein project, primary screen (AID 1075); conditions: NRG1 binding, 635 nm fluorescence, higher = more signal;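 note: score combines 667 nm spot fluorescence with signal to noise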
[7] = tested on: Neuregulin-1 EGF-like domain; experiment: small molecules binding NRG1 EGF domain – biochemical, small-molecule microarray, 635 nm fluorescence, primary screen (AID 1081); conditions: higher = more signal;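 note: binding of the protein to compounds printed on small-molecule microarray slides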
[8] = FRG1 expression reporter modulators in myotubes – cell-based, C2C12 myotubes, firefly/Renilla luciferase, luminescence, FRG1 inhibition for FSHD, primary screen (AID 1084); conditions: FRG1 promoter luciferase, higher = more signal, called active from +8 up or from −8 down
[9] = small molecules captured by biotinylated probe aFST – biochemical, small-molecule microarray, fluorescence 635/667, stem cell growth factor project, primary screen (AID 1086); conditions: higher = more signal;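 note: score merges 667 nm fluorescence with signal-to-noise of each printed compound spot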
[10] = binders of probe aHhip on microarray, primary screen, stem cell growth factor project, biochemical, small-molecule microarray, fluorescence 635/667 (AID 1087); conditions: higher = more signal;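 note: score merges spot fluorescence at 667nm with spot signal to noise ratio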

Neurogenic locus notch homolog protein 2 (Homo sapiens), sequence (Q04721 whole entry, looked up, canonical isoform): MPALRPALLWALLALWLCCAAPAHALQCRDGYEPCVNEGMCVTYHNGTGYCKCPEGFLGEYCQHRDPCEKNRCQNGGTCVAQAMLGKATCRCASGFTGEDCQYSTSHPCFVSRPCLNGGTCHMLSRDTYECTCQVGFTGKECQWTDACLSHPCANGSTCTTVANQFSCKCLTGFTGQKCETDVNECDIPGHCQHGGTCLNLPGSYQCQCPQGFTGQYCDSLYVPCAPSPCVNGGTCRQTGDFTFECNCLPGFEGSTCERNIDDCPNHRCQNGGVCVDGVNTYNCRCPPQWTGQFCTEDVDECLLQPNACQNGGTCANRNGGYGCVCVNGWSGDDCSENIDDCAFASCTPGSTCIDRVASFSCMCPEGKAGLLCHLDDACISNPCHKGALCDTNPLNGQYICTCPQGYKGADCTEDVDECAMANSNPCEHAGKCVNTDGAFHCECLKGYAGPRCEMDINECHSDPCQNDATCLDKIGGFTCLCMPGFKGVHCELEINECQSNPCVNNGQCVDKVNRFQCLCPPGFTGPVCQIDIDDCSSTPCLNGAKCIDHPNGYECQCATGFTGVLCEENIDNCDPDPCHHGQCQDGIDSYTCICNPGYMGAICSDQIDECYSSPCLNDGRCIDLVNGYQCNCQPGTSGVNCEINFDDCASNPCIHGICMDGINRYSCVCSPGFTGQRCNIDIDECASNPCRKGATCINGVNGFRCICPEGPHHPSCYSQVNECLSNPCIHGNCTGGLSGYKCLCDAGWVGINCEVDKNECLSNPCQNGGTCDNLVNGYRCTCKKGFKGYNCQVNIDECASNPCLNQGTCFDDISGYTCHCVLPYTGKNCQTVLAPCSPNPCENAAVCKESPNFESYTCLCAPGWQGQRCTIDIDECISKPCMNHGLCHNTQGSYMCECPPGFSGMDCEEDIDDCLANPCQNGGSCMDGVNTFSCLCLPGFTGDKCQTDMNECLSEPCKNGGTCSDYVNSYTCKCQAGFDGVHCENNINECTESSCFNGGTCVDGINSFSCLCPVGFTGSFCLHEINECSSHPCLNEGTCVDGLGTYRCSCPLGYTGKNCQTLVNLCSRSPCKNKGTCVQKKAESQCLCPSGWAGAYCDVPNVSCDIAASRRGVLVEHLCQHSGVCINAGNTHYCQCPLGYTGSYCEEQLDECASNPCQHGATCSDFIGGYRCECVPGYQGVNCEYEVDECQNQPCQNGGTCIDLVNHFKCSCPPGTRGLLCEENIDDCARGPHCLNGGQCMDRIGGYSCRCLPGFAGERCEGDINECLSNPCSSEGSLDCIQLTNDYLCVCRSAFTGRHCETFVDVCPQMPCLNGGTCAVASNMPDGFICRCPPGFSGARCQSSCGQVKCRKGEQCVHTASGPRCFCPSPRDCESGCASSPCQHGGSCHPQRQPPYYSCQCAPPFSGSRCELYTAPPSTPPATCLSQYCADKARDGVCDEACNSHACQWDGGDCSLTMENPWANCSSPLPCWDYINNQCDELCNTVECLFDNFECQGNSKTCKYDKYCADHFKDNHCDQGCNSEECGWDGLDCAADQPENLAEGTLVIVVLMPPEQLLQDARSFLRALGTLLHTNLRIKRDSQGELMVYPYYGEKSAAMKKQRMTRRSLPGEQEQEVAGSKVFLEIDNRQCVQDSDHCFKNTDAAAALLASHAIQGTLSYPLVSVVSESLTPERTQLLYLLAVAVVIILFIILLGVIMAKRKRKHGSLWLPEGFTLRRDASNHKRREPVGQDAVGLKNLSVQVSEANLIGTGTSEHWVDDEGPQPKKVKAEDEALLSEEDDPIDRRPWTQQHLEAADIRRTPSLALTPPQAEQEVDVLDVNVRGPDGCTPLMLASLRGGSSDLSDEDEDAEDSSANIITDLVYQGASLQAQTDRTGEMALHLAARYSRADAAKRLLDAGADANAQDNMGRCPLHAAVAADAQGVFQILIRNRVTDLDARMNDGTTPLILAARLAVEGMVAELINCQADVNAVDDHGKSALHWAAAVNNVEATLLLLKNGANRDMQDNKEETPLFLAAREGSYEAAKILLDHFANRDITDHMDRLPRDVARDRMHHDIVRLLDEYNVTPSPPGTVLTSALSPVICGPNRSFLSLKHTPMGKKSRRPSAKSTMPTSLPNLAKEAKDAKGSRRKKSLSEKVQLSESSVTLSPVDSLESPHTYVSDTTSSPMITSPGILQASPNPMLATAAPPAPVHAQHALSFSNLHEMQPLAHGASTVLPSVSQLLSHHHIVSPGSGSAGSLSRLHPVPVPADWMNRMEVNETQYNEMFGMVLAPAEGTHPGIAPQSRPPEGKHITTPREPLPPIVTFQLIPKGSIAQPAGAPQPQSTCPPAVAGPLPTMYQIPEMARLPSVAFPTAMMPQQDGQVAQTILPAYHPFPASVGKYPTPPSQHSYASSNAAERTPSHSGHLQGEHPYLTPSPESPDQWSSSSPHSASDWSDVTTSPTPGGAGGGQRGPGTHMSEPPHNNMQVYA
Pro-neuregulin-1, membrane-bound isoform (Homo sapiens), sequence (Q02297 whole entry, looked up, the tested form may be a part, canonical isoform): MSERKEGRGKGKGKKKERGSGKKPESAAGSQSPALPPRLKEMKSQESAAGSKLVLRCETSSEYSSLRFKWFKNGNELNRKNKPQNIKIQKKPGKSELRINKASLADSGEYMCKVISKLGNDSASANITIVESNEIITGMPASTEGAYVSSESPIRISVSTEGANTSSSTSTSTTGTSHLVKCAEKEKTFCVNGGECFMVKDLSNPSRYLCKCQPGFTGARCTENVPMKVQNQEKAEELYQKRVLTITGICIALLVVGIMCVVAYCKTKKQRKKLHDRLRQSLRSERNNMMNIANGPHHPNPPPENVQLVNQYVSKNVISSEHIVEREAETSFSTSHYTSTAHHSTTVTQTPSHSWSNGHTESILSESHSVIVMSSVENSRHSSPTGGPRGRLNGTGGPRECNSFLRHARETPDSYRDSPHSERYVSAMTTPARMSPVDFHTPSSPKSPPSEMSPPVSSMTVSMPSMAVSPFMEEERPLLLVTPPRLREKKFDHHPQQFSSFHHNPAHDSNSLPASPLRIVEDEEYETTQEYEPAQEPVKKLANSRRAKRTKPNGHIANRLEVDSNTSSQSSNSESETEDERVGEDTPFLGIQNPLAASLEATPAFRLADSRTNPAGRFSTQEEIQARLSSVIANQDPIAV

Row | SMILES | composite z-score [1] | composite z-score [2] | composite z-score [3] | composite z-score [4] | composite z-score [5] | composite z-score [6] | composite z-score [7] | z-score [8] | composite z-score [9] | composite z-score [10]
1 | CCN1C(=O)[C@H]2[C@H]3[C@H](O)[C@H](O)CC(=NNC(=O)OCc4ccccc4)[C@@H]3CC[C@H]2C1=O | 0.18 | -0.287 | -0.153 | 0.0519 | -0.311 | -0.003 | -0.514 | 0.639 (inactive) | 0.302 | -0.249
2 | CC(CCN1CCCc2nc(C)c(C)cc21)=NO[C@@H](C)c1cn([C@H](CO)Cc2ccccc2)nn1 | -0.102 | 0.417 | -0.0257 | 0.389 | 0.414 | -0.19 | 0.28 | -0.0338 (inactive) | 0.4 | -0.277
3 | O=C1C=C[C@@H](O)[C@@H]2[C@@H]3C(=O)N(c4cccc(Oc5ccccc5)c4)C(=O)[C@@H]3CC[C@@H]12 | -0.575 | -0.285 | -0.0527 | -0.102 | 0.493 | -0.04 | 0.588 | 0.485 (inactive) | 0.241 | -0.274
4 | CC(CCN1CCCCc2nc(C)c(C)cc21)=NO[C@H](C)c1cn([C@@H]2COC[C@H]2O)nn1 | -0.565 | 2.25 | -0.126 | 0.517 | 1.11 | 0.172 | 1.18 | 0.227 (inactive) | 0.462 | -0.0772
5 | CC(C)(C)N1C(=O)[C@H]2[C@@H]3C(=CC[C@H]2C1=O)C(=O)[C@H]1O[C@H]1[C@H]3O | -0.293 | 1.62 | -0.226 | 0.25 | -0.573 | -0.261 | 0.17 | 9.15 (active) | -0.546 | 0.0024
6 | COC(=O)[C@@H]1CC[C@H](C)[C@@H](c2ccc(Br)cc2)N1 | 1.1 | -0.288 | 0.0499 | 0.169 | -0.208 | 0.153 | -0.201 | -0.382 (inactive) | -0.155 | 0.842
7 | CC(=O)OC[C@H]1O[C@H](CC=NOCC[C@@H]2C=C[C@H](OC(C)=O)[C@@H](COC(C)=O)O2)C=C[C@@H]1OC(C)=O | -0.544 | 1.16 | -0.13 | 0.414 | 0.29 | -0.254 | 0.537 | 1.06 (inactive) | 0.425 | 0.0623
8 | CCN1C(=O)[C@H]2[C@@H]3C(=CC[C@H]2C1=O)C(=O)[C@H]1O[C@H]1[C@H]3O | -0.538 | -0.0147 | -0.0996 | 0.465 | 0.613 | 0.0141 | 0.73 | -2.63 (inactive) | 0.167 | -0.0346
9 | CCOC(=O)[C@H](CC(C)C)NC(=O)CCC1CC(OC(=O)NCc2ccc3c(c2)OCO3)CC2(CCCC(COC(=O)NCCOC)O2)O1 (stereo not given in full) | -0.412 | -0.224 | -0.0785 | 0.197 | 0.805 | -0.0383 | 1.07 | 0.619 (inactive) | 0.0301 | 0.0826
10 | C[C@H]1CC[C@@H](C(=O)O)N[C@@H]1c1ccc(C#Cc2ccccc2)cc1 | -0.214 | 0.0872 | 0.0166 | 0.505 | 1.32 | 0.736 | 1.24 | 3.31 (inactive) | 0.316 | 0.176
11 | CC(C)CN1CCc2nc(-c3ccccc3)c3c(c2C1)CO[C@@H](C)C3 | -0.277 | 0.306 | -0.0291 | 0.923 | 1.31 | 0.43 | 0.846 | 0.955 (inactive) | 0.147 | -0.16
12 | CO[C@H]1COC(=O)CC=C[C@H](C)[C@H](OC)COC(=O)[C@@H](C)NC(=O)CC=C[C@@H]1C | -0.57 | 2.19 | -0.246 | -0.225 | -0.755 | -0.468 | 0.659 | 0.484 (inactive) | -0.39 | 0.172
13 | COC(=O)[C@H](CCSC)NC(=O)CC=C[C@@H](C)CO | -0.738 | 2.66 | -0.123 | 0.708 | 0.175 | -0.399 | 0.818 | -0.202 (inactive) | 0.325 | 0.484
14 | C#CCCCON=C1C[C@@H](O)[C@@H](O)[C@@H]2[C@@H]3C(=O)N(C[C@@H]4CCCO4)C(=O)[C@@H]3CC[C@@H]12 | -0.499 | 0.153 | -0.0909 | 0.691 | 0.922 | 0.404 | 0.275 | 0.737 (inactive) | -0.0371 | 0.0373
15 | COC(=O)C(C(=O)OC)C1CCCC(=O)C1 (stereo not given) | -0.414 | 1.45 | -0.0611 | 0.353 | 0.329 | -0.146 | -0.127 | 0.335 (inactive) | 0.406 | -0.264
16 | CC(C)=NOC(C)CN1CCCCc2nc(C)c(C)cc21 (stereo not given) | -0.216 | 0.927 | -0.0858 | 0.0948 | -0.134 | 0.152 | 0.093 | 0.265 (inactive) | 0.142 | 0.0695
17 | COC(=O)CC=C[C@@H](C)[C@@H](C=NOC(C)CN1CCCCc2nc(C)c(C)cc21)OC (stereo not given in full) | -0.0416 | 2.43 | -0.175 | -0.425 | -0.229 | 0.33 | 0.987 | 0.739 (inactive) | 0.286 | -0.206

Row | SMILES | composite z-score [1] | composite z-score [2] | composite z-score [3] | composite z-score [4] | composite z-score [5] | composite z-score [6] | composite z-score [7] | z-score [8] | composite z-score [9] | composite z-score [10]
18 | COC(=O)[C@H](C)NC(=O)CCC1CC(OC(=O)NCc2ccc3c(c2)OCO3)CC2(CCCC(COC(=O)NCc3ccccc3)O2)O1 (stereo not given in full) | -0.344 | 0.0374 | 0.0025 | 0.721 | 0.748 | 0.52 | 0.877 | -0.156 (inactive) | 0.0613 | -0.212
19 | CCN(CC)CC(O)CN1CCCCc2nc(C)c(C)cc21 (stereo not given) | -0.482 | 1.04 | -0.14 | 0.456 | 0.635 | -0.164 | 1.07 | -1.2 (inactive) | 0.101 | -0.112
20 | CC1(C)O[C@H]2OC([C@H](O)CON3C(=O)c4ccccc4C3=O)[C@H](O)[C@H]2O1 (stereo not given in full) | -0.437 | -0.0068 | -0.175 | 0.0685 | 0.335 | 0.166 | 0.0939 | 0.516 (inactive) | 0.169 | -0.374
21 | C[C@H]1C=CCC(=O)OC[C@H](C)C(=O)N2CCC[C@H]2C(=O)OC1 | -0.815 | 2.27 | -0.291 | -0.517 | -0.594 | -1.01 | 1.32 | 0.263 (inactive) | 0.227 | 0.107
22 | CC(C)CON=C1C[C@@H](O)[C@@H](O)[C@@H]2[C@@H]3C(=O)N([C@@H](C)c4ccccc4)C(=O)[C@@H]3CC[C@@H]12 | 0.083 | 0.114 | -0.145 | 0.107 | 0.309 | -0.104 | -0.546 | 0.431 (inactive) | 0.624 | 0.0373
23 | CCCNC(=O)OC[C@H]1O[C@H](CCON=C[C@@H](NS(=O)(=O)c2ccc(C)cc2)[C@H](C)C=CCC(=O)OC)C=C[C@@H]1Oc1ccc(OC)cc1 | -0.341 | 0.724 | -0.0425 | -0.183 | -0.127 | -0.703 | -0.83 | -0.122 (inactive) | 0.118 | -0.0994
24 | C=CC[C@@H]1C=C[C@H](ON=C[C@@H](NS(=O)(=O)c2ccc(C)cc2)[C@H](C)C=CCC(=O)OC)[C@@H](CO)O1 | -0.172 | 0.571 | -0.134 | 0.2 | -0.0681 | -0.209 | 0.476 | -0.0545 (inactive) | -0.0961 | 0.289
25 | CO[C@H]1COC(=O)[C@H](C)COC(=O)[C@@H](OCc2ccccc2)C=C[C@@H]1C | -0.411 | 0.0756 | -0.178 | 0.0844 | -0.501 | -0.319 | -0.365 | -0.224 (inactive) | 1.27 | 0.449
26 | CC(=O)OC[C@H]1O[C@H](CCON=C(C)C)C=C[C@@H]1OC(C)=O | -0.711 | -0.224 | -0.116 | 0.146 | 0.121 | -0.172 | -0.529 | 0.2 (inactive) | 0.36 | -0.0645
27 | COC(=O)[C@H](Cc1ccccc1)NC(=O)[C@@H](C)CO | 0.503 | 0.482 | -0.0105 | 0.417 | 0.458 | -0.35 | 0.867 | 0.313 (inactive) | 0.53 | -0.0672
28 | COC(=O)[C@H](C)NC(=O)CCC1CC(OC(=O)NCCc2ccc(F)cc2)CC2(CCCC(COC(=O)NCC3CCCCC3)O2)O1 (stereo not given in full) | -0.429 | 0.437 | -0.116 | 0.605 | 1.32 | 0.618 | 1.06 | 0.617 (inactive) | 0.486 | -0.143
29 | CC(CCN1CCc2nc(-c3ccccc3)c(-c3ccccc3)cc2C1)=NOC(C)CN1CCCc2nc(C)c(C)cc21 (stereo not given) | -0.0304 | 1.12 | 0.0762 | 0.681 | 1.4 | 0.72 | 1.08 | 1.1 (inactive) | 0.676 | 0.316
30 | CO[C@H]1COC(=O)[C@H](CCSC)NC(=O)CC=C[C@@H](C)[C@H](OC)COC(=O)[C@@H](OCc2ccccc2)C=C[C@@H]1C | -0.459 | 0.633 | -0.188 | 0.227 | 0.133 | -0.388 | 0.597 | 0.306 (inactive) | -0.276 | -0.134
31 | CC(=O)OC[C@H]1O[C@@H](ON=C(C)C)[C@H](OC(C)=O)[C@@H](OC(C)=O)[C@@H]1OC(C)=O | -0.133 | 1.57 | -0.194 | -0.526 | -0.105 | -1.53 | -1.47 | 0.212 (inactive) | 0.298 | -0.283
32 | COc1ccc(O[C@H]2C=C[C@@H](C#Cc3ccccc3)O[C@@H]2CO)cc1 | -0.213 | 0.0018 | -0.0206 | 0.457 | 0.339 | 0.658 | 0.644 | -1.37 (inactive) | 0.137 | -0.236
33 | Cc1ccc(S(=O)(=O)N[C@@H]2COC(=O)CC=C[C@@H](C)[C@H](NS(=O)(=O)c3ccc(C)cc3)COC(=O)[C@H](C)NC(=O)CC=C[C@H]2C)cc1 | 0.166 | 0.264 | -0.11 | -0.0539 | -1.12 | -0.921 | -0.744 | -0.138 (inactive) | -0.18 | -0.216
34 | CC(=O)OC[C@H]1O[C@H](CC=NOC[C@@H](O)[C@H]2O[C@@H]3OC(C)(C)O[C@@H]3[C@H]2O)C=C[C@@H]1OC(C)=O | -0.373 | -0.487 | 0.138 | 0.416 | 1.04 | 0.758 | 1.13 | -0.008 (inactive) | 0.265 | -0.0844
